Results taken from PubChem BioAssay AID624351 (Southern Research Specialized Biocontainment Screening …, 2012).
The whole screen tested about 2,400 compounds, of which about 1,400 (58%) were called active. The set was probably picked from earlier hits. This is one part of the list. A number with no mark means an inactive call.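 The calls were made as follows: active = inhibition of 30% or more at any tested dose; inconclusive = primary hits over the limit that were never retested; inactive = the rest.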

Test: ADP Hunter readout inhibition without MgcRacGAP – biochemical, coupled enzyme counter-screen, artefact control for MgcRacGAP inhibitor project, dose response (AID 624351);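 also: signal is the ADP detection kit reading of free GDP without any GAP enzyme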;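 as to inhibition: 0% = median positive control wells and 100% = median negative control wells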
Conditions: fluorescence, no MgcRacGAP; series mostly up to 80 µM; inhibition: at the top concentration

Row | Compound | inhibition [%] | IC50
1 | Cc1cc(/C=C2\SC(=S)NC2=O)cc(C)c1O |  | 29.1 µM (active)
2 | CCOc1cc(N2CCOCC2)c(OCC)cc1NCC(=O)N1CCN(Cc2ccccc2)CC1 | 27.6 | 
3 | CC1(C)C2CCC(CN=C(N)CSS(=O)(=O)O)C1C2 (stereo not drawn) | 4.39 | 
4 | COc1cc(/C=C/C(=O)OCC(=O)NCC2CCCCC2)ccc1O |  | 35.4 µM (active)
5 | Cc1cc(C)n(CCC(=O)N/N=C/c2ccc(O)cc2)n1 |  | 74.1 µM (active)
6 | Cc1ccc(CN2CCN(C(=O)CC(C)C)CC2)cc1 | 9.93 | 
7 | Nc1ccc(-c2nc3ccc(N)cc3s2)cc1 |  | 75.8 µM (active)
8 | CCc1ccccc1NC(=S)NCC1CCN(c2ccc(OC)cc2)C1 (stereo not drawn) |  | 65.3 µM (active)
9 | O=c1oc2ccccc2c2c1C(c1ccc(Cl)cc1)Nc1ccc3ccccc3c1-2 (stereo not drawn) | 2.98 | 
10 | Cc1ccc(NCc2ccco2)cc1C | -4.65 | 
11 | Clc1ccc(CNc2ccc(N3CCN(Cc4ccccc4)CC3)cc2)cc1 |  | 30.3 µM (active)
12 | COC(=O)c1ccc2c(c1)C(C)(C)C(/C=C/c1ccc(OC)c(OC)c1OC)=[N+]2C | -4.4 | 
13 | Oc1ccc(/C=N/Nc2ccc(C(F)(F)F)cn2)cc1 |  | 29.7 µM (active)
14 | COc1ccc(/C=N/NC(=O)CN2CCCCCCC2)c(C)c1C | 13.6 | 
15 | O=c1c2ccccc2n2c(=S)[nH]nc2n1-c1ccccc1 |  | 20.6 µM (active)
16 | O=C(Nc1ccccc1Cl)Oc1ccc(-c2ccccc2)cc1 |  | 14.1 µM (active)
17 | COc1ccc(Br)cc1CN(C)CC(=O)NCCc1ccccc1 | 19.1 | 
18 | C/C(CC(=O)Nc1ccc(N(C)C)cc1)=N\NC(=O)c1ccncc1 |  | 74.6 µM (active)
19 | O=C1C(Cl)=C(NC(=O)c2ccccc2)C(=O)C(Cl)=C1NC(=O)c1ccccc1 | -0.63 | 
20 | Cn1cccc1/C=N/N1CCN(c2ccccn2)CC1 |  | 31.9 µM (active)
21 | S=C(NCc1ccco1)NCc1ccco1 | 1.64 | 
22 | COc1cc(N2C(=O)C=CC2=O)ccc1N1C(=O)C=CC1=O | 3.9 | 

Row | Compound | inhibition [%] | IC50
23 | Cn1c(=O)c2ccccc2n2c(=S)[nH]nc12 |  | 13.2 µM (active)
24 | Oc1ccc(/C=N/Nc2nn3cnnc3c3ccccc23)cc1 |  | 23.3 µM (active)
25 | NC(N)=N/N=C/c1ccc(Cl)cc1Cl | 14.4 | 
26 | COc1ccccc1N1CCN(/N=C/c2ccc(O)cc2O)CC1 |  | 70.9 µM (active)
27 | COc1cc(CN2CCC(C(=O)NC3CCCC3)CC2)ccc1O | 15.2 | 
28 | COc1ccc(C(=O)N2CCN(CCCc3ccccc3)CC2)cc1OC | 18.2 | 
29 | O=[S@]1Oc2ccccc2-c2ccccc21 | -2.21 | 
30 | C[n+]1c(-c2ccccc2)cc2c(=Cc3ccc([N+](=O)[O-])cc3)c3ccccc3n21 | 5.28 | 
31 | CCC(=O)N1CCc2cc(S(=O)(=O)CCC(=O)NCc3ccc(C)cc3)ccc21 | 1.54 | 
32 | COc1ccc2[nH]c3c(N4CCC(O)(c5cccc(C(F)(F)F)c5)CC4)ncnc3c2c1 | -0.29 | 
33 | COc1ccc(OC(=O)C2CC(=O)N(c3ccc(C)cc3)C2)cc1 (stereo not drawn) | 13.7 | 
34 | CC1CC(=O)N(c2ccc(NCCc3ccc(O)cc3)c([N+](=O)[O-])c2)C1=O (stereo not drawn) |  | 65.3 µM (active)
35 | Oc1ccc(/C=N/NC(=S)NCCN2CCOCC2)c(O)c1 |  | 20.9 µM (active)
36 | CCN(CC)c1ccc(/C=N/N2CCOCC2)c(O)c1 |  | 63.7 µM (active)
37 | O=C1c2ccccc2C(=O)C1c1ccc(O)cc1 |  | 81.3 µM (active)
38 | CCOCCCNCC(=O)NCC1CCCCC1 | 19.1 | 
39 | Cc1cc(C)c(C)c(S(=O)(=O)Nc2ccc(O)cc2)c1C |  | 48.5 µM (active)
40 | C=C1c2c(Cl)ccc(O)c2C(O)=C2C(=O)[C@]3(O)C(O)=C(C(N)=O)C(=O)[C@@H](N(C)C)[C@@H]3[C@@H](O)C12 (stereo partly drawn) | -12.8 | 
41 | COc1cc(N)c2ncccc2c1SC |  | 51.2 µM (active)
42 | COc1ccc(NC(=O)Cn2nnc(C(=O)NCc3cccs3)c2N)cc1Cl | 2.52 | 
43 | O=C(N/N=C/c1ccc(F)cc1)c1cc(-c2ccco2)nc2ccccc12 | -10.7 | 
44 | CCOc1cc(/C=N/NC(=O)CCCC(=O)NC2CCCCC2)ccc1O |  | 62.2 µM (active)

Row | Compound | inhibition [%] | IC50
45 | O=c1cc(-c2ccc(O)c(O)c2)oc2cc(O)c(C3OC(CO)C(O)C(O)C3O)c(O)c12 (stereo not drawn) |  | 45.9 µM (active)
46 | C=CCNCC(O)COc1ccc(C(C)=O)cc1OC (stereo not drawn) | 13.1 | 
47 | C[n+]1ccc(/C=C/c2ccccc2O)c2ccccc21 | 5.2 | 
48 | NSc1nc(N)c2nc(-c3ccccc3)c(-c3ccccc3)nc2n1 | 5.16 | 
49 | CCN(CC(=O)Nc1cc(Cl)ccc1OC)CC(=O)NC1CCS(=O)(=O)C1 (stereo not drawn) | 19.5 | 
50 | Clc1nc(NCc2cccnc2)nc(N2CCOCC2)n1 | 2.09 | 
51 | O=C1/C(=C\c2ccc(Cl)c(Cl)c2)CN(C(=O)CCN2CCOCC2)C/C1=C/c1ccc(Cl)c(Cl)c1 | 1.77 | 
52 | O=C1C=CC2(C=C1)O[C@H](Cc1ccccc1)[C@@H](Cc1ccccc1)O2 | 4.01 | 
53 | COc1cc(OC)c(Cl)cc1N |  | 43.9 µM (active)
54 | CCOc1ccccc1/C=c1\sc2ncnn2c1=O | 1.49 | 
55 | O=C(N/N=C/c1ccc(O)cc1)NC12CC3CC(CC(C3)C1)C2 |  | 53 µM (active)
56 | CCc1nnc(NC(=O)CSCc2cc(=O)n3ccsc3n2)s1 | -4.29 | 
57 | COc1cc(/C=N/Nc2ccc(C(F)(F)F)cn2)ccc1O |  | 52.5 µM (active)
58 | CN1/C(=N\O)c2cccc3cccc1c23 |  | 54 µM (active)
59 | CCOC(=O)C1Nc2ccc(C(=O)O)cc2C2C=CCC12 (stereo not drawn) | -7.98 | 
60 | COc1cccc(NS(=O)(=O)c2ccc3c(c2)C2C=CCC2C(c2ccc(C(=O)O)cc2)N3)c1 (stereo not drawn) | -25 | 
61 | CC1CCCC(N2CCN(C(=O)c3ccc([N+](=O)[O-])cc3)CC2)C1 (stereo not drawn) | -14.3 | 
62 | CCN(CC)Cc1cc(Nc2c3ccccc3nc3c4ccccc4n(C)c23)cc(CN(CC)CC)c1O |  | 20.9 µM (active)
63 | O=[N+]([O-])c1ccc(N/N=C/c2ccc[nH]2)cc1 |  | 41.1 µM (active)
64 | COc1cccc2[nH]c(C(=O)NN)c(N)c12 | 19.8 | 
65 | CCN(CC)c1ccc(N=Cc2c(C)[nH]c3ccccc23)cc1 |  | 41.6 µM (active)
66 | CN(C)CCC(=O)N1C/C(=C/c2ccccc2)C(=O)/C(=C\c2ccccc2)C1 | 5.48 | 

Row | Compound | inhibition [%] | IC50
67 | COc1cc(/C=N/Nc2nn3cnnc3c3ccccc23)ccc1O |  | 58.4 µM (active)
68 | COc1cc(/C=C2/C(=O)NN(c3ccc(Cl)cc3)C2=O)cc(Br)c1O | 12.1 | 
69 | COc1cc(/C=N/NC(=O)CCN2CCCCC2)ccc1O |  | 34.3 µM (active)
70 | COc1cc(/C=C/C(=O)N[C@@H](Cc2c[nH]c3ccccc23)C(=O)O)ccc1O |  | 83.7 µM (active)
71 | COc1ccccc1C1Nc2cccc3cccc(c23)N1 |  | 51.6 µM (active)
72 | CCOC(=O)c1[nH]c2ccc(F)cc2c1NC(=O)c1ccccc1C(=O)O | 25.5 | 
73 | Cc1ccc(-c2cnc(NCc3cc4c(cc3[N+](=O)[O-])OCO4)n2C)cc1C | 26.1 | 
74 | CC(=O)N1CCC(=NNC(=O)c2cc3ccccc3cc2O)CC1 | 24.4 | 
75 | COc1cc(/C=N/NC(=O)C(C)n2nnc3ccccc32)ccc1O (stereo not drawn) |  | 23.6 µM (active)
76 | COc1ccc(C(=O)N2CCN(C3CCN(Cc4ccccc4)CC3)CC2)cc1OC | 21.6 | 
77 | COc1cc(/C=C2/SC(=S)N(c3c(C)n(C)n(-c4ccccc4)c3=O)C2=O)ccc1O |  | 48.2 µM (active)
78 | CN(C)/N=C/c1ccc(OC(=O)c2cccc([N+](=O)[O-])c2)cc1 | -2.18 | 
79 | Oc1ccc(/C=C/c2ccc3ccccc3n2)cc1 |  | 30.7 µM (active)
80 | Nc1ccc(N2CCN(c3ccc(F)cc3)CC2)cc1 |  | 19.9 µM (active)
81 | COc1ccc(NC(=S)NNS(=O)(=O)c2ccc3ccccc3c2)c(OC)c1 | 22.1 | 
82 | COc1ccc(/C=N/Nc2nc(N3CCCC3)nc(N3CCCC3)n2)cc1O |  | 71.1 µM (active)
83 | CC1(C)OC(C)(C)/C(=C/Nc2ccc(O)cc2)C1=O |  | 22.2 µM (active)
84 | CN(c1ccc(O)cc1)c1nc(-c2ccccc2)cs1 |  | 53.7 µM (active)
85 | COCCNC(=O)COc1ccc(Nc2ccccc2)cc1 |  | 62.8 µM (active)
86 | CCN(C=NC1=NN(c2cccc(C(F)(F)F)c2)CC1)CC |  | 33 µM (active)
87 | Nc1ccc2c(c1)[nH]c(=O)c1cc(N)ccc12 |  | 16.6 µM (active)
88 | COc1ccc(OCC(O)CN2CCCC2)cc1 (stereo not drawn) | 9.45 | 

Row | Compound | inhibition [%] | IC50
89 | COc1ccc(NC2CCCN(C(=O)c3ccccc3C(F)(F)F)C2)cc1 (stereo not drawn) |  | 76.2 µM (active)
90 | CN(CC(=O)NCc1ccccc1)Cc1cccc(F)c1 | 26.6 | 
91 | NC(=O)N/N=C/c1ccc(N2CCOCC2)s1 |  | 45.8 µM (active)
92 | COc1ccc(-n2sc3ccc(F)cc3c2=O)cc1 | 22.9 | 
93 | Cc1cc(NS(=O)(=O)c2ccc(Nc3nc(-c4ccc(O)cc4)cs3)cc2)no1 |  | 30.2 µM (active)
94 | Cc1c(O)ccc(NC(=O)/C=C/c2ccccc2)c1C |  | 37.7 µM (active)
95 | Cc1[nH]ccc2c1[nH]c1cc(=O)ccc12 |  | 61.9 µM (active)
96 | CCCCn1c(C)cc2cc(O)ccc21 |  | 30.4 µM (active)
97 | C#CCOCCOCCOCCNc1nc(N2CCN(C(=O)[C@H](CCCCN)n3cc([C@@H](N)C(C)CC)nn3)CC2)nc(N2CCN(C(=O)[C@H](CCCCN)n3cc([C@@H](N)CC(C)C)nn3)CC2)n1 (stereo partly drawn) | 3.89 | 
98 | NC(=NCCCCCCN=C(N)/N=C(\N)Nc1ccc(Cl)cc1)/N=C(\N)Nc1ccc(Cl)cc1 | 7.86 | 
99 | COc1ccc(NC(=S)NCC2CCN(c3ccc(OC)cc3)C2)cc1 (stereo not drawn) |  | 52.5 µM (active)
100 | CCCCN(C)CCNC(=O)CSCc1ccc(C)cc1 | 15.9 | 
101 | CC(C)c1ccc(CNc2ccc(N3CCOCC3)cc2)cc1 |  | 7.52 µM (active)
102 | C=CCNC(=O)CN1CCN(C(c2ccccc2)c2ccccc2)CC1 | 12.3 | 
103 | Cc1ccc(NCCCCO)cc1C |  | 43.3 µM (active)
104 | CC(C)NCC#CCOc1ccc(Cl)cc1 | 15.6 | 
105 | CCOc1cc(-c2cc(-c3ccc(N)cc3)nc(N)c2C#N)ccc1O | 0.56 | 
106 | Nc1ccc(C(=O)c2ccc3c(c2)OCCO3)cc1N |  | 24.2 µM (active)
107 | O=C1C=CC(=O)c2c(O)c(N3CCN(CCOCCO)CC3)c(Br)c(O)c21 | -3.44 | 
108 | COc1cc(/C(C)=N/N2CCN(c3ccccc3OC)CC2)ccc1O | 25.9 | 
